Measurements reported in ChEMBL document CHEMBL3988442, “University of Dundee, Small-Polar-MMV Screening Library” (2021).
The whole screen tested about 48,000 compounds, of which about 13,000 (27%) showed an effect of 50% or more. Some of the results follow.

Tested on: Wolbachia pipientis
Experiment: Anti-Wolbachia Cell-Based Screen
Type: functional
Design: scale not given: in the data most compounds retested in dose-response had high values
Conditions: 5 µM

Row | Compound | Percent Effect [%]
1 | CC[C@@]1(O)CCN(C(=O)CCc2cnn(C)c2)C[C@H]1O | -7.505
2 | Cc1ccc(CN2CCC3(CCCN(S(C)(=O)=O)C3)C2)o1 (stereo unspecified) | -14.58
3 | CN(C)C(=O)COCC1CN(Cc2ccco2)Cc2ncn(C)c21.O=C(O)C(F)(F)F.O=C(O)C(F)(F)F (stereo unspecified) | 91.74
4 | Cc1cnc(N2C[C@H]3CN(Cc4csc(C)n4)C(=O)[C@H]3C2)nc1.O=C(O)C(F)(F)F | -0.6865
5 | O=C(c1coc(COc2cccc3cnccc23)n1)N1CCCCCC1 | 5.374
6 | O=C(O)C(F)(F)F.O=C(O)C(F)(F)F.O=C(O)C(F)(F)F.O=C(O)c1cc2c(nc1-c1ccncc1)CCN(C1CCOC1)CC2 (stereo unspecified) | -8.005
7 | CCC(C)CN(C)C(=O)NCc1ccccc1-n1cccn1 (stereo unspecified) | -6.014
8 | CCn1nccc1CNC(=O)NC1CCCCC1 | 13.66
9 | Fc1ccc(-c2noc([C@@H]3Cc4nc[nH]c4CN3)n2)cc1 | -11.77
10 | Cc1nc(NC2CCOCC2)cc(C2CCN2S(C)(=O)=O)n1 (stereo unspecified) | 120.8
11 | CCc1nccn1-c1cccc(C2CCCN2S(=O)(=O)N(C)C)n1 (stereo unspecified) | 103.4
12 | CCN1C(=O)CC(c2ccccc2)C12CCN(c1ncc(C)cn1)CC2 (stereo unspecified) | -13.83
13 | CN(C)C(=O)CNC(=O)Nc1cccc(Cl)c1SC(F)F | -14
14 | COC(=O)c1cccc(C2CNCCN2C(C)=O)c1 (stereo unspecified) | 103.9
15 | CC(O)CN(CC(=O)NC(=O)NC1CC1)c1ccccc1 (stereo unspecified) | 10.44
16 | CCn1c(CN2CCCC2)nnc1C1CCN(S(=O)(=O)CC)CC1 | 6.34
17 | COc1cccc2c1CCCCN2C(=O)c1oc(C)nc1C | -10.05
18 | CS(=O)(=O)N1CCCCCC1C1CCN(Cc2nc(C3CC3)no2)CC1 (stereo unspecified) | -7.435
19 | O=C1CO[C@H](c2ccc(NS(=O)(=O)Cc3ccccc3)cc2)[C@@H](CO)N1 | -3.508
20 | Cc1cc(CN2CCOCS2(=O)=O)ccc1F | -11.48
21 | COc1ccc2[nH]cc(C3CCN(CCC(N)=O)CC3)c2c1 | -13.9
22 | CC(=O)NCCNc1nc(C2CCCC2)nc2c1cnn2C | -24.98
23 | O=C(O)c1cc(-c2ccoc2)cc(S(=O)(=O)N2CCSCC2)c1 | 11.83

Row | Compound | Percent Effect [%]
24 | COc1ccc(CN2CC(O)CN(C(=O)C3CCC3)CC2=O)cc1 (stereo unspecified) | 125.6
25 | Cc1cc(C)nc(Nc2cccc(C3CCCN(CC4CC4)C3)n2)n1 (stereo unspecified) | 109.6
26 | O=C(c1cc(Cl)c2c(c1)OCO2)N1CCCC(n2ccnc2)C1 (stereo unspecified) | 1.53
27 | CCc1nc(C2CCCN2C(=O)CCCn2cncn2)no1 (stereo unspecified) | 114.2
28 | CC(C)N1CCCn2nc(C(=O)NCc3ccccc3F)cc2C1 | -19.91
29 | O=C1NCC(CN2CCc3onc(-c4ccc(C(F)(F)F)cc4)c3C2)O1 (stereo unspecified) | 4.598
30 | O=C(C1SCCc2sccc21)N1CC(O)C1 (stereo unspecified) | -8.874
31 | COc1ccc(CN2C[C@@H]3OCC(=O)N(Cc4nccn4C)[C@@H]3C2)cc1 | -2.723
32 | COCCn1cc(NC(=O)NC(C)c2ccc(Cl)s2)cn1 (stereo unspecified) | 1.705
33 | COc1c(F)cc(CN2CCC3(CC2)CN(C)C(=O)O3)cc1Cl | -3.055
34 | CN1C(=O)C(C)(C)COc2cc(NS(=O)(=O)c3ccccc3)ccc21 | 19.53
35 | COc1cc(N2CC[C@@H]3O[C@@H](c4ccnc(C)n4)C[C@H]3C2)ncn1 | -12.7
36 | Nc1ncncc1-c1noc([C@@H]2CCCN2CCCc2ccccc2)n1 | 5.428
37 | Cc1ccc(CN2CCC3(C2)C(=O)N(CC(N)=O)c2ccccc23)s1 (stereo unspecified) | -16.39
38 | CCCC(C)NC(=O)CCN1C(=O)CCc2cc(F)ccc21 (stereo unspecified) | -15.19
39 | Cc1c[nH]nc1C1CN(c2ncccn2)CCO1 (stereo unspecified) | 139.2
40 | O=C1N(c2cccc(Cl)c2)Cc2nc(=O)n(Cc3cccc(F)c3)n21 | -1.382
41 | Cn1cccc1C(=O)N1C[C@@H]2COC[C@]2(CNS(C)(=O)=O)C1 | -3.959
42 | Cc1nc(NC(=O)NC2CC(=O)N(C(C)C)C2)nn1C(C)C (stereo unspecified) | -10.65
43 | COc1c(C2CCCN2C(=O)c2cc(Cl)c[nH]2)c(C)nn1C (stereo unspecified) | 7.72
44 | COc1ccc(CN2CCC(CO)(Cc3ccc(Cl)cc3)CC2)c(O)c1 | -0.5928
45 | Cc1ccc(C(=O)NCCS(=O)(=O)Cc2ccccc2)c(=O)[nH]1 | -6.765
46 | O=C(O)C(F)(F)F.O=C(c1cscn1)N1CCC2(CCN(Cc3nccs3)CC2)C1 | 11.65

Row | Compound | Percent Effect [%]
47 | NC(=O)c1csc(N2C[C@@H](CN3CCCCC3)[C@@H](CO)C2)n1 | 104.1
48 | CC1CCCN(c2ccccc2OCC(=O)NC2CC2)C1 (stereo unspecified) | -2.178
49 | Cc1ccc(C2CCCN(C(=O)c3cnn(C)c3)C2)nc1 (stereo unspecified) | 105.1
50 | CCCC(C#N)NC(=O)COC1CCCCC1 (stereo unspecified) | -4.378
51 | Cc1ccc(NC2CCN(C(=O)CCc3nccs3)CC2)nn1 | 139
52 | CC(C)N(C(=O)c1ccccc1-c1nc2c([nH]1)CCNC2)C(C)C | 16.68
53 | Cc1nnc(CN(C)CC(=O)N2CCCC(C(F)(F)F)C2)n1C (stereo unspecified) | -17.87
54 | Cc1cnc(N)nc1NCCSCc1[nH]cnc1C | -14.55
55 | CN(C)C(=O)N1Cc2ncn(C)c2C(COCC2CCOCC2)C1.O=C(O)C(F)(F)F (stereo unspecified) | -8.2
56 | FC(F)(F)Oc1ccc(-c2noc([C@@H]3Cc4nc[nH]c4CN3)n2)cc1 | -8.285
57 | Cc1cccc(CSc2ncc(Br)c(C(=O)O)n2)c1 | 160.3
58 | CCn1ccnc1CN(C)Cc1nc(Cc2cccc(F)c2)no1 | 17.71
59 | CCS(=O)(=O)N1CC[C@H]2O[C@H](c3nnc(C)o3)CC[C@H]21 | -2.674
60 | Cc1ccc(CNC(C)c2ccc(N3CCN(C)CC3)c(F)c2)o1.Cl (stereo unspecified) | -9.969
61 | CC(C)Oc1ccc(CNC(=O)c2cc(C(N)=O)cs2)cc1F | -0.429
62 | Cc1cc(C(=O)N2CC[C@H]3[C@H](C[C@@H](CN4CCCC4)N3C)C2)c(C)o1.O=C(O)C(F)(F)F.O=C(O)C(F)(F)F | 132.6
63 | O=S1(=O)C[C@@H]2[C@H](C1)N(Cc1cc(F)cc(F)c1)CCN2CCO | 1.937
64 | COCC(=O)N1CCN(C)c2ncccc2C1 | 4.839
65 | O=C(Nc1ccccc1OCCc1ccccn1)N1CCOCC(O)C1 (stereo unspecified) | 83.92
66 | Cc1nc(O)cc(C2CCCN(C(=O)c3cccc(N(C)C)c3)C2)n1 (stereo unspecified) | 2.27
67 | CC(=O)c1cccc(S(=O)(=O)N2CCC(c3noc(C)n3)CC2)c1 | -3.648
68 | CCOc1ccc(N(C)Cc2nc(C)c(C)o2)cc1 | 2.822
69 | c1ccc(CCN2CCCC2c2ccnc(Nc3cnccn3)n2)cc1 (stereo unspecified) | 169.2

Row | Compound | Percent Effect [%]
70 | CS(=O)(=O)CCC(=O)Nc1cnn(-c2ccccc2Cl)c1 | 3.918
71 | CC(CNc1nccc(C(C)C)n1)Oc1cccnc1 (stereo unspecified) | 15.19
72 | CN1CCC2(CC1)CN(C(=O)c1cccnc1)c1ccc(Cl)cc12 | 127.2
73 | O=C1CCCCN1CSc1nnnn1-c1ccc(Cl)cc1 | -1.778
74 | C=Cc1ccc(C(=O)N2CCCC(Nc3ccccc3)C2)cc1 (stereo unspecified) | -22.58
75 | COC1CCN(C(=O)c2ccccc2NCc2cccnc2)CC1 | 112.6
76 | CCc1c(C(=O)N2CCC(CC(N)=O)CC2)cnn1C(C)(C)C | 114.3
77 | COCCN1CCN(c2ncnc3nc(C)cc(C)c23)CC1 | -19.86
78 | Cc1ccc(C(=O)N2CCCCC2c2[nH]ncc2S(C)(=O)=O)cn1 (stereo unspecified) | 107.9
79 | CC(C)c1noc(CN(C)C(=O)C2COc3ccccc3C2)n1 (stereo unspecified) | -21.45
80 | Cc1cc(CC(=O)NC2CCCN(Cc3ccccc3)C2=O)n[nH]1 (stereo unspecified) | 128.5
81 | COC(=O)c1c(Cl)c(C)nc2onc(C)c12 | 101.9
82 | CCC(C(=O)N(C)C)N1CCC(c2nccn2Cc2cscn2)CC1 (stereo unspecified) | -0.1258
83 | CC(=O)N1CCN(C2CCc3ccccc32)CC1 (stereo unspecified) | 10.52
84 | Cc1cc(NCC(=O)NCC(F)(F)F)nc(-c2ccncc2)n1 | 6.905
85 | Cc1nc(CN2CCCC2c2nc(C(C)C)no2)cs1 (stereo unspecified) | -7.461
86 | NC(=O)c1cnc(NC2CCN(C(=O)C3CC3)CC2)c(Cl)c1 | 4.189
87 | CC(C)=CCN1C[C@@H](C(=O)O)C[C@H](C(=O)Nc2ccc(C)nc2)C1 | 93.94
88 | CN(Cc1cn2c(n1)CN(Cc1ccc(F)cc1)CC2)Cc1ccco1.O=C(O)C(F)(F)F.O=C(O)C(F)(F)F | 12.2
89 | CC(=O)N1CCCC(c2nccnc2-c2ccc(CO)cc2)C1 (stereo unspecified) | 179.5
90 | CCc1sc(C(=O)Nc2cnn(CC(N)=O)c2)cc1C | -1.226
91 | Cc1ccc(C)c(CS(=O)(=O)CC(=O)NCCCOC(C)C)c1 | 103.7
92 | CCC[C@@H]1CN(Cc2nnc(-c3cccnc3)o2)C[C@H]1NC(C)=O | -9.676

Row | Compound | Percent Effect [%]
93 | O=C(CCNC(=O)NC1CCN(C2CC2)CC1)NCc1ccccc1 | -15.75
94 | CC(C)(C)C(=O)N1CCC(COCc2ccccc2)C1 (stereo unspecified) | 14.31
95 | O=C(NC1CCCC1)C1Cc2nc(-c3ccsc3)sc2N1CC1CC1 (stereo unspecified) | 63.55
96 | CC(C)CN1C[C@@H]2CN(C(=O)c3cccn3C)C[C@@H]2C1=O | -8.322
97 | CC(C)CCn1cc(C(C(=O)O)N2CCCN(C3CCCC3)CC2)cn1 (stereo unspecified) | 99.16
98 | Cc1nc(N2CCCC2)nc2c1CCN(C(=O)CN(C)C)CC2.O=C(O)C(F)(F)F | -8.605
99 | COc1cccc2c1OCC(C(=O)N1CCN(CCS(C)(=O)=O)CC1)C2 (stereo unspecified) | -9.844
100 | CS(=O)(=O)NC[C@@H]1OC[C@H]2CN(C(=O)c3ccccc3)CC[C@H]21 | -5.092
101 | CC[C@H](C)[C@H](N)C(=O)N1CC(=O)c2sc(NC3CCCCC3)nc2C1 | 89.49
102 | Cn1c(C(=O)NC2CC2)nc2c1CCN(c1ncccn1)C2 | -5.985
103 | CC(=O)N1CCCCC1c1ncnn1-c1ccc2nc(C)sc2c1 (stereo unspecified) | 1.056
104 | CCC(C)NC(=O)Cc1c(C)nc2c(c1C)c(=O)[nH]n2C (stereo unspecified) | -5.261
105 | CCOC(=O)CCC(=O)N1CCC(Oc2ccc(C(F)(F)F)cn2)CC1 | 3.938
106 | CCOC(=O)NC(CNC(=O)c1cn(C)cn1)CC(C)C (stereo unspecified) | -4.121
107 | CS(=O)(=O)NC[C@]12COC[C@H]1CN(C(=O)c1ccncn1)C2 | 0.7032
108 | CC(C)c1nnc(CN(C)C(c2ccc(F)cc2)c2cccnc2)o1 (stereo unspecified) | 1.551
109 | CC1CCCN(C(=O)c2ncncc2Cl)C1 (stereo unspecified) | -8.48
110 | N#Cc1cccc(N2CCC3(CCC(=O)N(CC4CCCO4)C3)CC2)n1 (stereo unspecified) | -19.35
111 | CC1=Nc2c(c(O)nn2C2CCOCC2)C(c2cccnc2)S1 (stereo unspecified) | 111.6
